Measurements: PubChem BioAssay (NCATS)
Several values for one entry are separate records, joined by “and”; a condition that tells them apart may be missing. Identical values can stand only once. Inconclusive results are not listed. Activity calls are given as the source filed them. Unless noted, calls follow the shape of the dose curve; as a rule, active = well fitted curve in the direction sought with a large enough effect; inconclusive = small, poorly fitted or top-dose-only effect, or another doubt; inactive = no such curve, though single readings can be large; an effect the other way counts as inactive or inconclusive.

Legend:
[1] = tested on: Zika virus NS2B-NS3 protease; assay: Primary screen GU AMC qHTS for Zika virus inhibitors (AID 1347154);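 also: 0% = no-inhibitor control and -100% = no-enzyme control; nearly all actives have a fitted effect of over 70% in size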
Summary of the method: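 Unlinked Zika NS2B hydrophilic domain–NS3 protease complex at 25 nM in 10 mM Tris-HCl pH 8.0, 0.01% Tween 20, with an AMC peptide substrate. Fluorescence change (340/450 nm) over 15 min at room temperature, normalized to controls, fitted to 4-parameter Hill.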

[2] = Primary qHTS for small molecule stabilizers of the endoplasmic reticulum resident proteome: Secreted ER Calcium Modulated Protein (SERCaMP) assay (AID 1508630); also: % is scaled to controls: 0 for no effect and ±100 for the full control effect
Summary of the method: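 GLuc-SERCaMP-expressing SH-SY5Y cells, pretreated 16 h with compound, are challenged with thapsigargin to empty ER calcium stores; after 4 h, coelenterazine is added directly to the medium and luminescence is imaged.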

[3] = AP1 Signaling Pathway (AID 357; active = well fitted curve in either direction with a large enough effect, not every such curve was filed as active;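 also: ME-180 reporter cells stimulated with EGF at its EC50 level; % is scaled to controls: 0 for no effect and ±100 for the full control effect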); conditions: ME-180 AP-1-bla reporter, EGF-induced, beta-lactamase ratio, 5 h
Summary of the method: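 Cells are seeded overnight, exposed to compound titrations and an EC50 level of EGF for 5 hours at 37 °C, then loaded with CCF4 dye for 2.5 hours. Beta-lactamase activity under the AP-1 element is read as a blue/green ratio.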

[4] = molecular target: Cytochrome P450 1A2 (Homo sapiens) (UniProt P05177); assay: p450-cyp1a2 (AID 410; calls by dose curve;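 also: -100% = full effect of reference inhibitor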)
Cytochrome P450 1A2 (Homo sapiens), sequence (P05177 whole entry, looked up): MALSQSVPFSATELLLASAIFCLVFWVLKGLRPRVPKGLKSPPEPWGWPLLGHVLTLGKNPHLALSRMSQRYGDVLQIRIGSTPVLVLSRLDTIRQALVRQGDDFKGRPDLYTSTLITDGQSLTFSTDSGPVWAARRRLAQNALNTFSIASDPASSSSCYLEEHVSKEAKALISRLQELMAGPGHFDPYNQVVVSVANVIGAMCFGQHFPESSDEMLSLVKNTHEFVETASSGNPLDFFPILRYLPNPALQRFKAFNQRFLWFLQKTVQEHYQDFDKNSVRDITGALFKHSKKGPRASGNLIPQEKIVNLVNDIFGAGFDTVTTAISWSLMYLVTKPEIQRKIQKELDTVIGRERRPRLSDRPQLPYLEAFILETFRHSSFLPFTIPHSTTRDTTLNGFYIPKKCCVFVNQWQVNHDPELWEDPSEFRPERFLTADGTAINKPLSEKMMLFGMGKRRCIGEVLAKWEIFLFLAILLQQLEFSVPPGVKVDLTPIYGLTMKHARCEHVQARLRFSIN
Summary of the method: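 Luminescent readout of luciferin formed from Luciferin-ME by human CYP1A2; data normalized against complete inhibition by 57 uM furafylline. Enzyme 20nM, substrate 100uM at Km, 100mM KPO4 buffer, 60 min reaction at room temperature.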

[5] = NFAT Signaling Pathway (AID 444; active = well fitted curve in either direction with a large enough effect, not every such curve was filed as active;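 also: carbachol stimulus at about its EC50 of 1 µM final; % is scaled to controls: 0 for no effect and ±100 for the full control effect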); conditions: Jurkat NFAT-bla M1, carbachol, beta-lactamase ratio, 5 h
Summary of the method: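 Jurkat cells with NFAT-driven β-lactamase reporter and co-expressed M1 receptor, stimulated with carbachol (final 1 uM, ~EC50), compound titration, 5 h at 37 °C. CCF4 loaded 1 h at RT; 460/530 nm ratio gave %activity and AC50.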

[6] = Stat Signaling Pathway (AID 446; active = well fitted curve in either direction with a large enough effect, not every such curve was filed as active;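 also: ME-180 cervical cancer cells given 40 pM IL-6 alongside compound; SIE-controlled beta-lactamase reporter measured as 460/530 nm FRET emission ratio; % is scaled to controls: 0 for no effect and ±100 for the full control effect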); conditions: ME-180 SIE beta-lactamase reporter, IL-6 stimulated, 5 h
Summary of the method: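 ME-180 SIE-bla cells; overnight plating; cpd + IL-6 40 pM, 5 h, 37 C; LiveBLAzer 2.5 h RT; 460/530 nm emission ratio. Normalized to 300 pM IL-6 and 125 nM JAK inhibitor controls.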

[7] = molecular target: Glucocorticoid receptor (Homo sapiens) (UniProt P04150); assay: GR-GFP Redistribution (AID 450;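 active = compounds whose dose series gives a full or clear partial fitted curve of increased nuclear translocation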; also: potency is read from the fitted curve at half-maximal effect); conditions: U2OS GR-GFP nuclear translocation, laser cytometry, 2 h
Glucocorticoid receptor (Homo sapiens), sequence (P04150 whole entry, looked up, the tested form may be a part): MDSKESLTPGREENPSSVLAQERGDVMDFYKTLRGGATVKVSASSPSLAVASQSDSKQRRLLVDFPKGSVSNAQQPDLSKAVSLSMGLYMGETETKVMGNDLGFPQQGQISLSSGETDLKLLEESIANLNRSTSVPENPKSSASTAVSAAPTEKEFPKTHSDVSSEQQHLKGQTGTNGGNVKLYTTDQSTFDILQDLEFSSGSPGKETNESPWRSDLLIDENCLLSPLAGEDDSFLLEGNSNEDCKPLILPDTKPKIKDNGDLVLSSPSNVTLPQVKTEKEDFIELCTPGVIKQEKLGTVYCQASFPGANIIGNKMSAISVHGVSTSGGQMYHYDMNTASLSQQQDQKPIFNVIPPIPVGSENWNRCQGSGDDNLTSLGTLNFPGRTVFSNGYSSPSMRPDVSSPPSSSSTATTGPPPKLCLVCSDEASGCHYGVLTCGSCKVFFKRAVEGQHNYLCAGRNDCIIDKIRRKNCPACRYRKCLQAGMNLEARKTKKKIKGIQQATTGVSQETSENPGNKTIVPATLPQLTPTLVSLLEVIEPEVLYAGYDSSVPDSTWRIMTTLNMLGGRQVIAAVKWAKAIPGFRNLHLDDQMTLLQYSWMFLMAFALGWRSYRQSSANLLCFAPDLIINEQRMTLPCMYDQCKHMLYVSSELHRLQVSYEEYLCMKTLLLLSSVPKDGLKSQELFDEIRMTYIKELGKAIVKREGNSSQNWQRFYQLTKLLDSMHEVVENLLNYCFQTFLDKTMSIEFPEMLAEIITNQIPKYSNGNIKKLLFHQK

[8] = molecular target: Glucocorticoid receptor (Homo sapiens) (UniProt P04150); assay: GR-EFC Redistribution (AID 451; calls by dose curve; also: potency is read from the fitted curve at half-maximal effect); conditions: CHO-K1 GR-EFC translocation, beta-gal luminescence, 2 h
Summary of the method: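 CHO-K1 cells expressing nuclear EA and GR-ED fragments of b-gal; compounds titrated up to 46 uM final, 2 h at 37 C. GR nuclear translocation read as complemented b-gal luminescence after 1 h RT detection.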

[9] = molecular target: Mitogen-activated protein kinase 10 (Mus musculus) (UniProt Q61831); assay: JNK3 AlphaScreen Assay (AID 530; active = well fitted curve in either direction with a large enough effect, not every such curve was filed as active)
Summary of the method: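 Pre-activated (IL-1β/TNFα) JNK3 in HepG2 lysates phosphorylates biotin-GST-cJun(1-79), 10 uM ATP; anti-phospho-cJun(Ser73) AlphaScreen read at room temperature, pH 7.6 Tris buffer. Compounds pre-incubated 15 min as titrations.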

[10] = molecular target: 3',5'-cyclic-AMP phosphodiesterase 4B (Homo sapiens) (UniProt Q07343); assay: qHTS Assay for Inhibitors of PDE-IV (AID 607; active = well fitted activation curve with a large enough effect in the main read-out, with a control signal flat, not every such curve was filed as active; also: % of control where 0% means no effect)
3',5'-cyclic-AMP phosphodiesterase 4B (Homo sapiens), sequence (Q07343 whole entry, looked up): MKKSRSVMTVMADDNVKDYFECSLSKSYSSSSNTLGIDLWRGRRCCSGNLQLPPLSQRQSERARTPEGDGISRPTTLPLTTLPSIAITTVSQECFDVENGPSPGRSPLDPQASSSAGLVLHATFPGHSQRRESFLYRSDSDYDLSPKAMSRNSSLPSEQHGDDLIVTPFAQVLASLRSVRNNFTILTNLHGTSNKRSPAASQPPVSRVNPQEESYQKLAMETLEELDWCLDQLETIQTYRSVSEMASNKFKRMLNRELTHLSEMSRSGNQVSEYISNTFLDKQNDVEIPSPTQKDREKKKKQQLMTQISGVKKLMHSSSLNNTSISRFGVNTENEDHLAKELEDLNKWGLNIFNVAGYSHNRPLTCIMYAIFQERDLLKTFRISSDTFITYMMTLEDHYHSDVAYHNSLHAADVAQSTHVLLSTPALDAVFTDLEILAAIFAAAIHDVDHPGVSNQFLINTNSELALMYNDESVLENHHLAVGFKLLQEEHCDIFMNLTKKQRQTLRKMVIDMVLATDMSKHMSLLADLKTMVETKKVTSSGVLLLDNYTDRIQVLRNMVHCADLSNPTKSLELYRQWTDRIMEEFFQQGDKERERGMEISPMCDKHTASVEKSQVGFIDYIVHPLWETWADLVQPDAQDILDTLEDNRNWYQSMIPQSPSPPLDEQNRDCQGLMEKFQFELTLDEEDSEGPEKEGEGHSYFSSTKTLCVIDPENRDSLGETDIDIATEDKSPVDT
Summary of the method: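 ACTOne HEK293 cells carry a modified cAMP-gated CNG channel and express endogenous PDE4; plated 1000 cells/well, compounds up to 22.9 uM final. Membrane-potential dye fluorescence (ex 535/em 590) was read; parental cells received 10 uM forskolin + 100 uM RO 20-1724.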

[11] = molecular target: Guanine nucleotide-binding protein G(i) subunit alpha-1 (Homo sapiens) (UniProt P63096); assay: qHTS Assay for Inhibitors of RGS12 GoLoco Motif Activity (Green Fluorophore) (AID 879);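 also: 0% = labeled peptide with Gαi1 and full inhibition = labeled peptide alone without protein; negative values mean loss of peptide binding seen as reduced polarization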
Summary of the method: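 Fluorescence polarization assay: 50 nM Gαi1 with 10 nM FITC-labeled RGS12 GoLoco peptide in 10 mM Tris pH 7.5, 150 mM NaCl, 0.1 mM GDP, 0.05% NP40, 10 min at room temperature with compound.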

[12] = molecular target: Cytochrome P450 2C9 (Homo sapiens) (UniProt P11712); assay: qHTS Assay for Inhibitors and Substrates of Cytochrome P450 2C9 (AID 883); also: % is scaled to controls: 0 for no effect and ±100 for the full control effect; nearly all actives have a fitted effect of over 60% in size
Summary of the method: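 Signal: luciferase luminescence reporting luciferin produced by CYP2C9. Conditions: 10nM enzyme, Luciferin-H 100uM at KM, 25mM KPO4, 37C, 60 min NADPH-driven reaction. Reference: 57uM sulphaphenazole as 100% inhibition.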

[13] = molecular target: Cytochrome P450 3A4 (Homo sapiens) (UniProt P08684); assay: qHTS Assay for Inhibitors and Substrates of Cytochrome P450 3A4 (AID 884); also: % is scaled to controls: 0 for no effect and ±100 for the full control effect; nearly all actives have a fitted effect of over 50% in size
Cytochrome P450 3A4 (Homo sapiens), sequence (P08684 whole entry, looked up): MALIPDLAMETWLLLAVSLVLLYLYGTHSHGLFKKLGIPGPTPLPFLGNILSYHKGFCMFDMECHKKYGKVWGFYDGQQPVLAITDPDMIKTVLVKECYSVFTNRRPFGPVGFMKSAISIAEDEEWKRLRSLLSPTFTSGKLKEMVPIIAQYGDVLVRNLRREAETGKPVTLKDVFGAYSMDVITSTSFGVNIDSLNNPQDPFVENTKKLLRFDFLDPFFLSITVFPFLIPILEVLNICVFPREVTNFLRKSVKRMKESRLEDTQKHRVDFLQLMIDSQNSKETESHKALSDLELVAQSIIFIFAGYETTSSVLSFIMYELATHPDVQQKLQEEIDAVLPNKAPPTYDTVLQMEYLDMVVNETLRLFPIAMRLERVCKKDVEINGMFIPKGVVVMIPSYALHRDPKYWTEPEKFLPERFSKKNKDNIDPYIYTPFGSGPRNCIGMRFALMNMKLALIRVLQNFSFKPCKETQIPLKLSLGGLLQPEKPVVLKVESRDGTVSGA
Summary of the method: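 20 nM human CYP3A4 with 25 uM Luciferin-PPXE (at KM) in 200 mM KPO4, preincubated 10 min with compound; NADPH regeneration started a 60 min RT reaction. Luciferin detected by luminescence, normalized to 57 uM ketoconazole as full inhibition.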

[14] = molecular target: Cytochrome P450 2C19 (Homo sapiens) (UniProt P33261); assay: qHTS Assay for Inhibitors and Substrates of Cytochrome P450 2C19 (AID 899); also: % is scaled to controls: 0 for no effect and ±100 for the full control effect; nearly all actives have a fitted effect of over 60% in size
Summary of the method: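 Signal comes from luciferase acting on luciferin released by CYP2C19-mediated hydroxylation of Luciferin-H EGE, 10uM (KM). Assay mix: 5nM enzyme, 50mM KPO4; 60 min at 37C with NADPH regeneration. Data normalized against 57uM ketoconazole.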

[15] = Confirmation and Secondary Assay for Modulators of Hemoglobin Beta Chain Splicing at IVS2 654 locus (AID 910);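 also: HeLa cells stably carrying EGFP split by mutant beta-globin IVS2-654 intron; % of control where 0% means no effect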
Summary of the method: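 HeLa cells stably expressing EGFP interrupted by β-globin IVS2-654 intron, seeded overnight in Opti-MEM/2% FCS, then treated 2 days at 37 °C. Restored splicing read as total peak GFP intensity per well by laser scanning cytometry (488 nm excitation, 500–520 nm emission); 500 nM antisense PNA as control.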

[16] = Confirmation and Secondary Assay for Modulators of Hemoglobin Beta Chain Splicing at IVS2 705 locus (AID 930);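 also: HeLa cells stably expressing the EGFP-705 splicing reporter; GFP fluorescence per well restored by corrected splicing of the IVS2-705 intron in EGFP; % of control where 0% means no effect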
Summary of the method: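 Fluorescence gain (488 nm laser, 500-520 nm PMT) reflects restored correct splicing of a mutant IVS2-705 intron inside EGFP in stably transfected HeLa cells after 2-day compound treatment.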

[17] = molecular target: Muscarinic acetylcholine receptor M1 (Rattus norvegicus) (UniProt P08482); assay: qHTS Assay for Antagonists of Acetylcholine Muscarinic M1 Receptor: Kinetic Measurement of Intracellular Calcium Response (AID 943);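 also: Fluo-4 calcium signal as peak divided by basal fluorescence over 4 min; nearly all actives have a fitted effect of over 75% in size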
Muscarinic acetylcholine receptor M1 (Rattus norvegicus), sequence (P08482 whole entry, looked up): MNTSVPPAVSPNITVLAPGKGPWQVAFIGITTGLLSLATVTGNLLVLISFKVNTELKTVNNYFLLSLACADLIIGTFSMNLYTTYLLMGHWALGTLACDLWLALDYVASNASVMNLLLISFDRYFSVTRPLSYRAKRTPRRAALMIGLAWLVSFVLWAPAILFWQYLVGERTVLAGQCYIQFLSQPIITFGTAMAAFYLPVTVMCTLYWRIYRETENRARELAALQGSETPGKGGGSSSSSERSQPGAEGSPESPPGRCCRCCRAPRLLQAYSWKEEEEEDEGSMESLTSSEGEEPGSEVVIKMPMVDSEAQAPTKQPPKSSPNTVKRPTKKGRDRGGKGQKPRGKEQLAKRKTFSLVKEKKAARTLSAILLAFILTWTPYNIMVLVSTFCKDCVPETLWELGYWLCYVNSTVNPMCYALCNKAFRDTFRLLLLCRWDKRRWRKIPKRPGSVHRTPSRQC
Summary of the method: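 Rat M1-CHO cells, 2000/well, overnight → Fluo-4 no-wash dye with probenecid, 1 h 37C → compound 10 min, room temp → basal read 6 s → carbachol EC80 (100 nM) → 4 min kinetic read; peak/basal.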

[18] = molecular target: Pyruvate kinase (Leishmania mexicana) (UniProt Q27686); assay: qHTS Validation Assay for Inhibitors of Leishmania Mexicana Pyruvate Kinase (AID 945);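 also: 0% = DMSO only neutral control wells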
Summary of the method: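 Compounds are tested as eight-point concentration series. Reactions contain 0.2 nM LmPYK E451W, 0.5 mM PEP, 0.1 mM ADP, 7 mM MgCl2 and 50 mM KCl at pH 7.2, run 1 h at room temperature, then read by PKLight luminescence.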

[19] = molecular target: Pyruvate kinase PKM (Homo sapiens) (UniProt P14618); assay: qHTS Assay for Activators of Human Muscle Pyruvate Kinase (AID 954; active = well fitted curve in the direction sought with a large enough effect, not every such curve was filed as active;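 also: 0% = uninhibited enzyme and -100% = no enzyme or full thiadiazolimine inhibition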)
Pyruvate kinase PKM (Homo sapiens), sequence (P14618 whole entry, looked up): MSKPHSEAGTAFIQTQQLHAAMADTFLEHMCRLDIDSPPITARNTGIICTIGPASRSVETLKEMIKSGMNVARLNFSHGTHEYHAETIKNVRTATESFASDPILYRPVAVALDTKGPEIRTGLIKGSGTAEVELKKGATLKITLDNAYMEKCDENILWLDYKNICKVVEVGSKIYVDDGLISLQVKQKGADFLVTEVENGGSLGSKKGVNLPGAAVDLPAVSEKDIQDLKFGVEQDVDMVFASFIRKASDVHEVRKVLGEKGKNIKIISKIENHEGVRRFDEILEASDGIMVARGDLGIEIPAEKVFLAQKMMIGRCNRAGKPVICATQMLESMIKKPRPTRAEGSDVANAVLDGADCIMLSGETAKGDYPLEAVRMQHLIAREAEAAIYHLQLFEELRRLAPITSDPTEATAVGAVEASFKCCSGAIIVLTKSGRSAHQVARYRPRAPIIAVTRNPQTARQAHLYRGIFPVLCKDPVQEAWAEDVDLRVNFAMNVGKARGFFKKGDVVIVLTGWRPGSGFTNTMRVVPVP
Summary of the method: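 Luminescence from a luciferase ATP-detection/stop reagent reported PKM2 activity. Reactions contained 0.1 nM purified human enzyme, 0.5 mM PEP, 0.1 mM ADP and 7 mM MgCl2 at pH 7.2, run 1 h at RT.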

[20] = molecular target: Alpha-galactosidase A (Homo sapiens) (UniProt P06280); assay: Counterscreen for Glucocerebrosidase Inhibitors: qHTS Assay for Human alpha-Galactosidase at pH 4.5 (AID 992); also: 0% is about no effect
Summary of the method: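 Enzyme at 2 nM final was combined with compound (0.7 nM to 77 uM) and 80 uM 4-methylumbelliferyl alpha-D-galactopyranoside in 50 mM citric acid, 0.005% Tween-20, pH 4.5. After 20 min at room temperature, fluorescence was read (Ex 365/Em 440 nm); AC50 came from Hill fits.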

[21] = molecular target: alpha-glucosidase (Oryza sativa, rice) (UniProt Q653V4); assay: Counterscreen for Glucocerebrosidase Inhibitors: qHTS Assay for Rice alpha-Glucosidase at pH 5.0 (AID 997);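 also: 0% = full activity with enzyme and -100% = basal without enzyme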
Summary of the method: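 Rice alpha-glucosidase (4 nM final) with 400 uM 4-methylumbelliferyl-alpha-D-glucopyranoside in citrate buffer pH 5.0, 20 min at room temperature, stopped at pH 10; fluorescence 365/440 nm, compounds 0.7 nM–77 uM, AC50 from Hill fits.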

[22] = qHTS Assay for Lipid Storage Modulators (AID 1519; calls by dose curve); conditions: Drosophila S3 cells, BODIPY lipid droplet/cell ratio, laser cytometry, cells loaded with oleic acid
Summary of the method: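 Cells seeded at 5,000 per well were treated with compounds over a concentration series and loaded with oleic acid (400 uM, as added). Lipid droplet fluorescence (488 nm excitation, 500-530 nm channel) was read by laser-scanning cytometry and normalized to 20 uM Triacsin C.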

[23] = molecular target: Ubiquitin carboxyl-terminal hydrolase 1 (Homo sapiens) (UniProt O94782); assay: Inhibitors of USP1/UAF1: Pilot qHTS (AID 504865);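 also: rhodamine fluorescence freed from ubiquitin-rhodamine substrate followed over time; top concentration of the series differs between compounds; % is scaled to controls: 0 for no effect and ±100 for the full control effect; nearly all actives have a fitted effect of over 35% in size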
Ubiquitin carboxyl-terminal hydrolase 1 (Homo sapiens), sequence (O94782 whole entry, looked up): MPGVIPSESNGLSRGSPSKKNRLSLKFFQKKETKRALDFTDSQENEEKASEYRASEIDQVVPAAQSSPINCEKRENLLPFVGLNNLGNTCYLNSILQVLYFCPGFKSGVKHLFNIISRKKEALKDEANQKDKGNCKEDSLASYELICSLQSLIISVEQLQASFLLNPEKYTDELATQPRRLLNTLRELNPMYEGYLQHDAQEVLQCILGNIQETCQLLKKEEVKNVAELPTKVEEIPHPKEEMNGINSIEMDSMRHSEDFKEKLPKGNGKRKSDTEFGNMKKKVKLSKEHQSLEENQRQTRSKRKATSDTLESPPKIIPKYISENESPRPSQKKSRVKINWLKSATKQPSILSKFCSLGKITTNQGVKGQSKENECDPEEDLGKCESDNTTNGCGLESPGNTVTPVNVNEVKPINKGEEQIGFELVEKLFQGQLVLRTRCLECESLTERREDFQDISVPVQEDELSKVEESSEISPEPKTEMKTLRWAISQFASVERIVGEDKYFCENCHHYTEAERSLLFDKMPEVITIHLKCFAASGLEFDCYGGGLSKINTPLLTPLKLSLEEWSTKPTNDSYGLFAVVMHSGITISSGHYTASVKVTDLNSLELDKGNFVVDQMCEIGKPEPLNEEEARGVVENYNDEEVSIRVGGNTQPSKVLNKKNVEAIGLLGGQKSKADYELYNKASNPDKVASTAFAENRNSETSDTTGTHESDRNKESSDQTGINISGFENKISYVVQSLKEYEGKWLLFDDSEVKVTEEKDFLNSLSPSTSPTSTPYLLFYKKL
Summary of the method: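 USP1/UAF1 complex (1nM) preincubated with compound 15 min at room temperature, then Ub-Rho substrate (150nM final) added. Fluorescence read kinetically at 480/540 nm, 6 reads every 60 seconds. Buffer: 50mM HEPES pH 7.8, 0.5mM EDTA, 0.1 mg/ml BSA, 1mM TCEP, 0.01% Tween-20.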

[24] = molecular target: DNA dC->dU-editing enzyme APOBEC-3G (Homo sapiens) (UniProt Q9HC16); assay: qHTS for inhibitors of Vif-A3G interactions: Validation (AID 588379); also: 0% is about no effect
DNA dC->dU-editing enzyme APOBEC-3G (Homo sapiens), sequence (Q9HC16 whole entry, looked up): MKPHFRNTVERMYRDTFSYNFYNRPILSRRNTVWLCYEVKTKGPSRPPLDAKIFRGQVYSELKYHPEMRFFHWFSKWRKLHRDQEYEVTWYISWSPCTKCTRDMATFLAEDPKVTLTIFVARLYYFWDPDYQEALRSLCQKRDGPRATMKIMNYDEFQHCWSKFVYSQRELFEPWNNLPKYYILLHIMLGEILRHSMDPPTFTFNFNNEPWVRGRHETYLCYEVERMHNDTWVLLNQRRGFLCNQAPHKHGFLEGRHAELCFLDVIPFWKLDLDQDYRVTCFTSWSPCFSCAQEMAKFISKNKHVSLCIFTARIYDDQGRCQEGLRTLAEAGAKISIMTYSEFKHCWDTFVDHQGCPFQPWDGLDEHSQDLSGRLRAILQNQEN
Summary of the method: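 HeLa cells stably expressing Vif and A3G-eYFP, 700 cells/well, incubated overnight at 37 deg C, then exposed to compound overnight at 37 deg C. Inhibition of Vif-mediated degradation read as increased yellow fluorescence (Ex 488/Em 500-530) by laser-scanning cytometry.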

Cn1cnc2c(ncn2[C@@H]2O[C@H](CO)[C@@H](O)[C@H]2O)c1=N
inactive: Potency [1] | Potency [2]

C=C[C@H](N)CCC(=O)O
1.97% and -5.49%: max response ([22]; measured here: lipid channel max response)
inactive: activity change, negative = inhibition ([3]; at 17.2 µM (top of the series)) -1.55% | activity change, negative = inhibition ([3]; at 38 µM (top of the series)) 6.29% | Potency [4] | activity change, negative = inhibition ([5]; at 17.2 µM (top of the series)) -1.05% | activity change, negative = inhibition ([5]; at 38 µM (top of the series)) 2.77% | activity, negative = inhibition ([6]; at 17.2 µM (top of the series)) -1.55% | activity, negative = inhibition ([6]; at 38 µM (top of the series)) -14.6% | Potency [7] > 46 µM and > 20.6 µM | Potency [8] > 46 µM and > 20.6 µM | Potency [9] | Potency [10] | outcome [11] | Potency [12] | Potency [13] | Potency [14] | outcome [15] | outcome [16] | Potency [17] | Potency [18] | outcome [19] | outcome [20] | outcome [21] | activity change, negative = inhibition ([22]; at 25.7 µM (top of the series)) -2.99% | activity change, negative = inhibition ([22]; at 57.5 µM (top of the series)) -0.953% | Potency [23] | Potency [24] | Potency [1] | Potency [2]
3.82% and -3.83%: max response ([22]; measured here: cell count channel max response)
